Screens: PubChem, National Center for Advancing Translational Sciences (NCATS)
The list is not random: actives were taken first. Their share in the collection is about 19%.
BCR signal inh – chronic active BCR signaling inhibition. ABC-DLBCL IkBa-CBG/CBR reporter, luminescence ratio, 4 h. Potency, µM (titrated, usually from 46.1 µM), for inactives: at the top dose activity change, negative = inhibition, usual class: inhibitors. 340,000 compounds, 0.05% hits; active means well fitted inhibition curve with a large enough effect in the signal ratio, with a control signal flat, not every such curve was filed as active; inconclusive means small, poorly fitted or top-dose-only effect, or effect the other way, or a change in a side signal; the % refers to the signal ratio;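 further: potency means the concentration at half of the fitted maximal effect; plate controls were basal doxycycline-induced cells for no effect and cells given 10 µM MG132 for full effect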
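TMD8 ABC-DLBCL cells carrying doxycycline-inducible green luciferase fused to IkappaBalpha plus unfused red luciferase were exposed to compounds (up to 46 uM) for 4 hrs at 37C. Activity came from the overlap-corrected green/red luminescence ratio.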
SW480 rerep – inducers of DNA re-replication in SW480 colon cancer cells | SW480 DNA re-replication, Hoechst DNA content imaging, 48 h | Potency, µM (series often up to 46.1 µM), for inactives: at the top dose re-replication activation, hits mostly activators | 340,000 compounds, 1.8% hits; further: potency means the concentration at half of the fitted maximal effect; % of control where 0% means no effect; nearly all actives have a fitted effect of over 55% in size
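Hoechst fluorescence of nuclei (405 nm excitation, 500-530 nm emission) measured by plate-scanning imager after 48 hr compound exposure at 37 C; re-replication scored as increased number of nuclei with elevated intensity.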
TDP1 cell noCPT – qHTS for Inhibitors of human tyrosyl-DNA phosphodiesterase 1 (TDP1): qHTS in cells in absence of CPT. DT40 Tdp1-/- hTDP1 cells, no CPT, ATP luminescence, 48 h. Potency, µM (highest dose often 46.2 µM), without a hit: at the top dose activity change, negative = growth inhibition, usual class: inhibitors. 420,000 compounds, 15% hits; further: potency means the concentration at half of the fitted maximal effect; on the % scale 0 is the no-effect control and ±100 the full control effect; nearly all actives have a fitted effect of over 55% in size
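Growth of hTDP1-complemented DT40 Tdp1-knockout cells is measured by ATP luminescence after at least 48 hr compound exposure at 37 °C, with DMSO substituting for the 20 nM CPT used in the parallel screen.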
TDP1 cell CPT – DT40-hTDP1 cell growth loss with CPT | AID 686979 | chicken DT40 Tdp1-/-;hTDP1 cells + 20 nM CPT, ATP luminescence, 48 h | Potency, µM (titrated, usually from 46.2 µM), inactives show top-dose activity change, negative = growth inhibition, usual class: inhibitors | 420,000 compounds, 12% hits; further: potency means the concentration at half of the fitted maximal effect; on the % scale 0 is the no-effect control and ±100 the full control effect; nearly all actives have a fitted effect of over 55% in size
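Cell growth measured by CellTiter-Glo luminescence after a minimum 48 h, 37 C compound exposure with 20 nM CPT in Tdp1-knockout DT40 cells stably expressing hTDP1, seeded 400/well; qHTS titration format.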
MCF10A rerep – inducers of DNA re-replication in MCF 10A breast cells; MCF 10A DNA re-replication, Hoechst nuclear intensity, 48 h; Potency, µM (titrated, usually from 46.1 µM), without a hit: at the top dose activity, positive = re-replication, actives largely listed as activators; 350,000 compounds, 2.9% hits; AID 624296; further: potency means the concentration at half of the fitted maximal effect; % of control where 0% means no effect; nearly all actives have a fitted effect of over 50% in size
IL1B secr inh – inhibitors of inflammasome signaling (IL-1 beta secretion) | THP-1 LPS/ATP IL-1B secretion, AlphaLISA, 16 h; stronger effect = lower value | activity change, % at 57.5 µM | 360,000 compounds, 4.7% hits | AID 743279; in the data active means activity change below about -50%; inconclusive means mostly about -30% to -49%; further: on the % scale 0 is the no-effect control and ±100 the full control effect
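Secreted IL-1B measured by AlphaLISA bead assay after 16 h compound exposure of THP-1 cells; compounds (final up to 57.5 uM) added 1 h before LPS (250 ng/mL) and ATP (1.25 mM) stimulation; lower signal means less secretion.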
Numbers without * were called inactive; u = inconclusive; x = no result given; ! = repeats disagree. Unless noted, the call rests on the fitted dose curve; in most records, active means well fitted curve in the direction sought with a large enough effect; inconclusive means small, poorly fitted or top-dose-only effect, or another doubt; inactive means no such curve, though single readings can be large; an effect the other way counts as inactive or inconclusive.

SMILES	BCR signal inh	SW480 rerep	TDP1 cell noCPT	TDP1 cell CPT	MCF10A rerep	IL1B secr inh
Cc1ccc(CN(CC2CCCO2)C(=O)CN2C(=O)C(C(C)C)Oc3ccccc32)o1 (centres undefined)	-1%	u	u	26µM*	5%	-15
O=C1CC(c2ccccc2)CC(O)=C1C=Nc1ccc(Cl)cc1 (centres undefined)	2%	u	-11%	-8%	u	-3
O=C(Cc1ccccc1)Nc1ccc2c(c1)OC1(CCCC1)O2	u	-3%	u	u	13%	0
Cn1c(-n2cccc2)c(-c2c(-c3ccccc3)[nH]c3c2c(=O)[nH]c(=O)n3C)c(=O)[nH]c1=O	-2%	x	u	u	x	x
COc1ccc(C(C(=O)NC2CCCC2)N(C(=O)c2snc(C(N)=O)c2N)c2cc(C)ccc2OC)cc1OC (centres undefined)	0%	6%	18µM*	u	u	-12
CCC(C)[C@H]1CN=C(N)N1CCCc1cc(OC)c(OC)c(OC)c1 (some centres undefined)	0%	-10%	-19%	-10%	25%	-1
CCOC(=O)c1nc(Nc2ccc(N3CCC(C)CC3)cc2)c2ccccc2n1	-1%	-18%	5.8µM*	7.3µM*	14%	-9
O=C(N/N=C/c1ccncc1)c1nc(-c2ccccc2)n2c1CCCCC2	u	0%	7.3µM*	7.3µM*	3%	u
COc1cc(/C=C(/C#N)C(=O)Nc2ccc(Cl)cc2)ccc1Oc1nc(Cl)ncc1F	4%	18%	-27%	9.2µM*	u	-21
COc1ccc(C(=O)N(Cc2ccco2)Cc2cc3cc(C)ccc3[nH]c2=O)cc1OC	x	10%	16µM*	u	3%	u
CCc1ccc(CN2CCc3nc(N4CCN(CC)CC4)ncc3C2)cc1	x	x	16µM*	u	x	x
Cc1cnccn1	x	x	11%	u	x	x
CN1CCc2c(sc(NC(=O)c3cc(Cl)sc3Cl)c2C(N)=O)C1	u	u	21µM*	u	23µM*	-91*
CC(=O)OCC(=O)C12OC(C)(C)OC1CC1C3CC=C4CC(O)CCC4(C)C3CCC12C (centres undefined)	x	4%	u	u	u	2
CS(=O)(=O)N(Cc1ccc(F)cc1)Cc1nc2ccccc2c(=O)[nH]1	2%	8%	2%	3%	0%	26
CCN(C(=O)CSc1nnc(-c2cc3occc3n2C)n1-c1ccccc1C)c1ccccc1	x	x	-27%	-22%	x	x
C1=Cc2ccccc2/C1=C\c1ccc2c(c1)OCO2	x	x	-37%	-24%	x	x
COc1ccc(-c2nc3cc(NC(=O)c4ccc(C)cc4)ccc3o2)cc1Cl	x	x	u	21µM*	x	x
COc1ccccc1N1CCN(C(c2cccs2)C(C)NC(=O)c2cccs2)CC1 (centres undefined)	-7%	1%	12µM*	16µM*	2%	-9
Cc1ccc(N2CCN(C(=O)c3cn(C)c4ccc(S(=O)(=O)N(C)C5CCCCC5)cc4c3=O)CC2C)cc1 (centres undefined)	x	x	-9%	-2%	x	x
CCN(C(=O)COC(=O)C(C)(C)Oc1ccc(Cl)cc1)c1c(N)n(Cc2ccccc2)c(=O)[nH]c1=O	x	-5%	u	-15%	-2%	-10
CCOc1ccc(Nc2ncnc3c2cnn3C)cc1	u	-2%	u	u	0%	-7
CCOc1c(Cl)cc(CNCC(O)c2ccccc2)cc1OC (centres undefined)	-4%	5%	-22%	u	u	-8
CC(C)c1ccccc1NC(=O)CN(c1ccccc1)S(=O)(=O)N(C)C	x	x	-26%	u	x	x
Clc1cccc(-c2nnc(-c3ccccc3)o2)c1	u	0%	23µM*	16µM*	16µM*	-24
SMILES	BCR signal inh	SW480 rerep	TDP1 cell noCPT	TDP1 cell CPT	MCF10A rerep	IL1B secr inh
Cc1ccccc1NC(=O)OCc1cccnc1Oc1ccc(Cl)cc1	-8%	4%	-27%	-4%	u	-79*
COc1ccc(NCc2ccc(OC)c(Cn3ccnc3)c2)c(OC)c1	-1%	-4%	u	-29%	2%	-69*
Nc1cc2c3ccccc3ccc2c2ccccc12	x	21µM*	u	u	u	-5
CN(Cc1ccc(Cl)cc1)C(=O)c1ccccc1SCC(=O)N1CCCC1	0%	-3%	u	u	14%	-6
Cn1c(=O)c2[nH]c(C(O)c3ccc(Cl)cc3)nc2n(C)c1=O (centres undefined)	x	7%	u	u	0%	26
O=C1CSC(=Nc2cccc(Cl)c2Cl)N1Cc1cccnc1	-17%	-83%	u	u	0%	-52*
CN1CCc2nc3sc(C(=O)Nc4cccc(C#N)c4)c(N)c3cc2C1	x	x	8.2µM*	21µM*	x	x
OC1(c2cccc(C(F)(F)F)c2)CCN(c2ncnc3c2[nH]c2ccccc23)CC1	2%	u	21µM*	23µM*	u	-24
C=CCn1c(SCC(=O)NCCC2=CCCCC2)nc2ccc(Cl)cc2c1=O	9%	u	u	23µM*	26%	2
O=C(NCc1cccs1)c1ccc(-c2ccc(F)c(F)c2)c2ccoc12	x	x	10µM*	12µM*	x	x
O=C(Nc1ccc2[nH]ncc2c1)c1ccccc1Cl	u	-11%	-16%	-14%	1%	u
Cc1cccnc1C(NC(=O)C1CCN(CCOc2ccc(F)cc2)CC1)c1ccc(Cl)cc1 (centres undefined)	x	x	16µM*	u	x	-69*
O=[N+]([O-])c1cccc(P(=O)(O)c2cccc([N+](=O)[O-])c2)c1	3%	-3%	5%	0%	0%	20
CC1CCCN(CC(=O)Nc2ccc(S(=O)(=O)N3CCCC3)cc2)C1 (centres undefined)	0%	-5%	13µM*	3%	18%	-8
COc1ccc(-c2ccc(CN3C(C)C(=O)N(Cc4cn(CCC5OCCO5)nn4)CCS3(=O)=O)cc2)cc1OC (centres undefined)	x	x	12µM*	18µM*	x	20
CCCCNc1c(-c2ccc(SC3CCCCC3)cc2)nc2ccccn12	u	0%	23µM*!	23µM*	u	-73*!
CN(C)S(=O)(=O)c1cccc(NC(=O)c2ccccc2OCc2ccc(F)cc2)c1	8%	1%	u	15µM*	13%	41
Nc1nc(Nc2ccccc2)nc(NCc2ccccc2)c1[N+](=O)[O-]	-18%	11%	u	u	12%	-69*
